NPC1 prom act: qHTS Assay for NPC1 Promoter Activators; Huh7 NPC1 promoter luciferase reporter, 24 h; Potency, µM (top dose mostly 9.22 µM), for the others: top-dose activation, hits mostly activators; 320,000 compounds, 2.4% hits; AID 485313, 2010; note: % of control where 0% means no effect; nearly all actives have a fitted effect of over 60% in size
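Huh7 cells stably carrying NPC1 promoter–luciferase, plated in Opti-MEM with 10% FBS for 2 h, were exposed to compound in DMSO for 24 h at 37 °C; luciferase reagent was added for 10 min and luminescence read.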
FLuc counter: qHTS profiling assay for firefly luciferase inhibitor/activator using purifed enzyme and Km concentrations of substrates (counterscreen for miR-21 project); Luciferin 4-monooxygenase (Photinus pyralis), P08659; purified FLuc, Km substrates, luminescence inhibition; AID 588342, 2011; Potency, µM (titrated, usually from 57.5 µM), for inactives: at the top dose activity change, negative = inhibition, most hits filed as inhibitors; 360,000 compounds, 6.9% hits;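 note: plate controls were vehicle for no effect and reference inhibitor for full effect; nearly all actives have a fitted effect of over 55% in size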
Target sequence (P08659 whole entry, looked up): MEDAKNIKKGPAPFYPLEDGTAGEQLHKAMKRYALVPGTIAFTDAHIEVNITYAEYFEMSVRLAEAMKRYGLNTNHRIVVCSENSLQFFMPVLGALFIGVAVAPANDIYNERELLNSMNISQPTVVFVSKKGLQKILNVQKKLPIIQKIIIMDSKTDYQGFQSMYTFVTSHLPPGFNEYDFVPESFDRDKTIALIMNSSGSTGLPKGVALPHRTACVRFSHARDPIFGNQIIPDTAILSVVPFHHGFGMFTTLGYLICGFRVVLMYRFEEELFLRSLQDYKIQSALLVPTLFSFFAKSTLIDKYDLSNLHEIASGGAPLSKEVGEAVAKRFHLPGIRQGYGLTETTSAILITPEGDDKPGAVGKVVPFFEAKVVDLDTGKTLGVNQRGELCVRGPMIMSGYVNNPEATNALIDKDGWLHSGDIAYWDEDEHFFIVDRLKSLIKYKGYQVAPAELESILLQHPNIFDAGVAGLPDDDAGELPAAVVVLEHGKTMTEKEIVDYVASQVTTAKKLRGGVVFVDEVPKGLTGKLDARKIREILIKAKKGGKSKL
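Purified P. pyralis luciferase, 10 nM final, with Km-level 10 uM D-luciferin and 10 uM ATP in 50 mM Tris acetate pH 7.5, 10 mM Mg acetate, 0.01% Tween-20, 0.05% BSA; 6-point qHTS titration about 60 µM downward; luminescence read.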
Rab9 promoter act: qHTS Assay for Rab9 Promoter Activators; Huh7 Rab9 promoter-luciferase reporter, luminescence, 24 h; Potency, µM (series often up to 9.22 µM), for the others: at the highest dose activation, negative = inhibition, most hits filed as activators; 320,000 compounds, 2.8% hits; AID 485297, 2010; note: % of control where 0% means no effect; nearly all actives have a fitted effect of over 60% in size
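Cell-based reporter: Huh7 stable for Rab9 promoter-driven luciferase, plated in reduced-serum medium with 10% FBS at 1500 cells/well, compound-treated 24 h at 37 °C, luminescence read after 10 min reagent.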
SMN2 splice up: qHTS Assay for Enhancers of SMN2 Splice Variant Expression; AID 1458, 2008; HEK293 SMN2-luciferase splicing reporter, luminescence, 30-36 h; Potency, µM (highest dose often 46.1 µM), for the others: at the highest dose activity change, positive = activation, actives largely listed as activators; 210,000 compounds, 2.8% hits; note: % of control where 0% means no effect; nearly all actives have a fitted effect of over 55% in size
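qHTS luciferase splicing reporter: luminescence rises when SMN2 exon 7 is included in transfected HEK293 cells. Compound exposure lasted 30-36 h at 37C, with 4.5 mM final sodium butyrate as control, followed by a ONE-Glo read.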
KinaseGlo FLuc: Counterscreen for Luciferase (Kinase-Glo TM) Inhibition; Luciferin 4-monooxygenase (Photuris pensylvanica), Q27757; 200,000 compounds, 0.28% hits; AID 1379, 2008; Potency, µM (doses to about 38.3 µM), without a hit: at the highest dose activity change, negative = inhibition, usual class: inhibitors; Kinase-Glo luciferase, ATP luminescence, 8 min; note: % is set by controls: 0 for no effect and ±100 for the full control effect; nearly all actives have a fitted effect of over 60% in size
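Compound is pinned into ATP-containing buffer (10 uM ATP, imidazole pH 7.2, 7 mM MgCl2). Kinase-Glo luciferase reagent is then added. Light output is recorded following an 8-min room-temperature incubation.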
ELG1 genotox: qHTS screen for small molecules that induce genotoxicity in human embryonic kidney (HEK293T) cells expressing luciferase-tagged ELG1; HEK293T ELG1-luciferase reporter, luminescence, 16 h; Potency, µM (titrated, usually from 46 µM), without a hit: at the highest dose activity change, positive = activation, hits mostly activators; 330,000 compounds, 1.3% hits; note: % of control where 0% means no effect; nearly all actives have a fitted effect of over 60% in size
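Screening used a luciferase reporter fused to human ELG1 in HEK293T cells. Luminescence was read on a CCD plate imager after 16 hr exposure and 30 min ONE-Glo incubation.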
Starred values were filed as active, the others as inactive; ? = inconclusive; . = not tested or not shown; [ ] = remark or other dose. A selection: hits, their analogues and other compounds. The true share with any hit is near 7.5%. Calls come from the whole dose curve; as a rule, active = well fitted curve in the direction sought with a large enough effect; inconclusive = small, poorly fitted or top-dose-only effect, or another doubt; inactive = no such curve, though single readings can be large; an effect the other way counts as inactive or inconclusive. Potency is the fitted concentration of half-maximal effect.

SMILES	NPC1 prom act	FLuc counter	Rab9 promoter act	SMN2 splice up	KinaseGlo FLuc	ELG1 genotox
CC(=O)Nc1cccc(-c2nnc(SCC(=O)c3cc([N+](=O)[O-])ccc3Cl)o2)c1	.	?	.	-5%	.	.
N/C(=N\OC(=O)CCc1ccccc1)c1ccc(Br)cc1	-4%	?	1%	6%	-3%	14%
NNC(=O)Cn1c(COc2ccc(Cl)cc2)nc2ccccc21	-5%	12µM*	2%	6%	-7%	5%
COC(=O)C1=C(C)NC(=O)/C1=C\c1cc(C)n(-c2cccc(C)c2)c1C	2%	27µM*	18%	-36%	-2%	8%
COc1ccc(C)cc1NC(=O)N(C(C)C)C1CCN(C(C)=O)CC1	.	-16%	.	.	.	.
c1ccc2[nH]c(NN=C3CCCCCC3)nc2c1	10%	3.4µM*	3.5µM*	11µM*	?	?
COc1ccc(OC)c(N/C=C/C(=O)c2ccccc2)c1	?	0.067µM*	?	.	.	?
Cc1ccc(Nc2ccc(C(=O)NC3CCCCC3)cn2)cc1	20%	?	19%	.	.	7%
CCN1CCN(CCCNC(=O)c2cc3c(=O)n(C)c4ccccc4c3s2)CC1	.	5%	.	?	.	.
COc1cc(NC(=O)N2CCC(CN3CCCCCC3)CC2)cc(OC)c1OC	.	2%	.	.	.	.
COCCN1C(=O)/C(=C/c2ccc(N3CCCC3)cc2)SC1=S	?	?	?	14%	-10%	8%
COc1cc(C(=O)Nc2ccc3nc4n(c(=O)c3c2)CCCCC4)cc(OC)c1OC	-2%	13µM*	2%	30%	.	-5%
Cc1cc(NC(=O)CCN2C(=O)/C(=C/c3ccccc3Cl)SC2=S)no1	-2%	4%	-2%	-7%	1%	8%
FC(F)(F)c1cccc(Nc2c3c(nc4ccc(Cl)cc24)CCC3)c1	.	1%	.	-72%	.	.
Nc1ncnc2nc(-c3ccc(N4CCOCC4)nc3)cc(-c3cccc(Br)c3)c12	-4%[46.1 µM]	.	-8%[46.1 µM]	-47%	-1%	.
CCc1nc2ccc(C(=O)NCc3cc(OC)ccc3OC)cc2nc1CC	.	2%	.	.	.	.
Cc1cc(N/C=C/C(=O)c2ccccc2)ccc1Br	?	0.48µM*	3.2µM*	.	.	?
COc1ccc2cc(-c3ccccc3)c(=O)oc2c1	1.3µM*	2.4µM*	0.71µM*	.	.	2.6µM*
COC(=O)c1oc2ccc(OC)cc2c1N	13%	21µM*	29%	?	-2%	12%
O=C(Nc1ccc2c(c1)OCO2)C(=O)c1c[nH]c2ccccc12	0.4µM*	0.67µM*	0.71µM*	.	.	1.8µM*
CCN1CCN(c2ccc(NC(=O)c3ccc(Br)o3)cc2)CC1	?	17µM*	?	.	.	16µM*
CCOc1ccc(NC(=O)CCc2nc3cccnc3n2-c2ccccc2)cc1	.	0%	.	-24%	.	.
Cc1c(-c2ccc(Br)cc2)nc2ccccn12	3.2µM*	2.4µM*	2.5µM*	.	.	?
Cc1cccc(CNc2ncnc3ccc(-c4cccc(Cl)c4)cc23)c1	-2%	1%	-2%	.	.	.
Cc1ccccc1OCCC(=O)Nc1ccc2c(C)cc(=O)oc2c1	-4%	3%	15%	.	.	21%
SMILES	NPC1 prom act	FLuc counter	Rab9 promoter act	SMN2 splice up	KinaseGlo FLuc	ELG1 genotox
O=C(/C=C/c1ccccc1Cl)Nc1cccnc1	1.1µM*	1.3µM*	1.8µM*	.	.	4.1µM*
O=C(O)COc1ccccc1/C=N/NC(=O)COc1ccc(-c2ccccc2)cc1	-3%	4.8µM*	-5%	.	.	-3%
CC(C)(C)c1ccc(C(=O)N2CCC(C(=O)NCc3ccco3)CC2)cc1	10%	-18%	11%	2.5µM*	-1%	6%
COc1ccc(N2CCN(C(CNS(=O)(=O)c3c(C)cc(C)cc3C)c3ccco3)CC2)cc1 (stereo not drawn)	.	-10%	.	.	.	.
Cc1ccc(NC(=O)Cn2cnc3c(=O)n(C)c(=O)n(C)c32)c(C)c1	2%	0%	-5%	-23%	-3%	0%
CCc1cc(=S)n2c([nH]c3ccccc32)c1C#N	0%	24µM*	-8%	.	.	-17%
CC(=O)c1ccc(NC(=O)C2(c3ccccc3)CCOCC2)cc1	3.2µM*	13µM*	?	16%	-4%	?
COc1ccc(OCc2cc(C(=O)NC(C)c3csc(C)n3)no2)c(Cl)c1 (stereo not drawn)	?	13µM*	4.5µM*	.	.	7%[9.26 µM]
CCc1cccc(-n2nnc(-c3nsc(NC(=O)c4cccc(OC)c4)n3)c2C)c1	.	-2%	.	.	.	.
CC1CCc2c(sc(NC(=O)c3ccccc3C(=O)O)c2C#N)C1 (stereo not drawn)	?	21µM*	?	.	1%	?
CC(=O)c1ccc(N2CCN(C(=O)CCCCn3c(=O)[nH]c4ccsc4c3=O)CC2)cc1	.	4%	.	4%	.	.
CCC(=O)Nc1ccccc1C(=O)OCC(=O)c1ccccc1	2.8µM*	21µM*	3.5µM*	16µM*	4%	?
O=C(CN1C(=O)C2(SCC(=O)N2c2cccc(Cl)c2)c2ccccc21)NCc1ccccc1 (stereo not drawn)	.	5%	.	.	.	.
Cc1cc(C(=O)Nc2ccccn2)no1	?	?	?	11µM*	-9%	?
CNC(=O)/C=C/c1cccc(C(F)(F)F)c1	-1%	3%	7%	-6%	-1%	1%
Cc1ccc2nc(-c3ccc(NS(=O)(=O)c4ccc(F)c(F)c4)cc3)sc2c1	2.8µM*	1.2µM*	1.6µM*	?	-3%	?
Cc1ccc(OCC(=O)OCCN2C(=O)c3ccccc3C2=O)cc1C	-4%	-2%	1%	27%	3%	-4%
CC(=O)Cn1cnc2sc(-c3ccccc3)cc2c1=O	3.2µM*	9.5µM*	4.5µM*	20µM*	-4%	13µM*
Fc1ccc(-c2csc(N3CCOCC3)n2)cc1	4µM*	21µM*	2.5µM*	.	.	13%
Cc1ccc(S(=O)(=O)N/N=c2\sc3ccccc3n2C)cc1	-1%	2%	-3%	21%	0%	-2%

Bioassay records: PubChem BioAssay, National Center for Advancing Translational Sciences (NCATS)
